Results published in PubChem BioAssay (NCI).
Compounds without any hit were thinned out: in the full panel of roughly 83,000, 20% have a hit.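 Negative percent growth values reflect cell death: -40 means 40% of the cells present at the start died, and -100 means all died.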 Activity calls are given as the source filed them.

What follows are compounds tested on SR leukemia (assay: NCI-60 one-dose screen, 48 h (100 = growth as untreated, 0 = no growth, -100 = all killed)). Conditions: 10 µM unless noted.
Procedure: Growth inhibition of the SR human tumor cell line is measured as a screen for anti-cancer activity. Cells are grown in 96 well plates and exposed to the test compound for 48 hours. Compounds are tested at a single concentration, which is 10^-5 M for most compounds. The reported endpoint is percent growth (GI% or GIPRCNT), where numbers from 0 - 100% represent growth inhibition, and numbers from -100% - 0 represent cell death. For example, a value of 40 represents 60% growth inhibition. A value of 0 means no net growth occurred over the course of the experiment. A value of -40 indicates 40% of cells at the beginning of the experiment died by the end of the experiment. A value of -100 means all cells are dead at the end of the experiment.
NCI-60 Human Tumor Cell Lines Screen was performed using the standard one-dose NCI protocol, which is described in more detail at https://dtp.cancer.gov/discovery_development/nci-60/default.htm.
Compounds with GIPRCNT values below 10 were considered active. Activity score was based on GIPRCNT using the following formula: […]
Score is 0 for GIPRCNT values of 100 or above, 50 for GIPRCNT values of 0, and 100 for GIPRCNT values of -100.
With `COc1cc(/C=C/C(=O)c2c(C)nc3ccccc3c2C)ccc1OCCCOc1cc2c(cc1OC)C(=O)N1CCC[C@H]1C=N2` the growth was -34.3% (active). `CC[C@H](Nc1nc(N)nc(N)c1Cl)c1nc2cccc(NCc3ccc(C(=O)NO)cc3)c2c(=O)n1-c1ccccc1` was tested, and the growth was -5.94% (active). With `CCOc1ccc([C@@H]2[C@@H](Oc3ccccc3)C(=O)N2c2cc(OC)c(OC)c(OC)c2)cc1` the growth was 5.44% (active). `CCC(C)C1NC(=O)c2nc(oc2-c2ccccc2)-c2csc(n2)-c2csc(n2)-c2nc(oc2C)-c2coc(n2)CNC(=O)C(C(C)CC)NC1=O` (stereo not given) was tested, and the growth was -47.8% (active). With `COc1ccc([C@@H]2[C@@H](Cl)C(=O)N2c2cc(OC)c(OC)c(OC)c2)cc1C` the growth was 9.63% (active). `COc1ccc(C2C3=C(COC3=O)N(CCO)c3cc(OC)c(OC)cc32)cc1` (stereo not given) was tested, and the growth was 93.1% (inactive). With `CC(C)CC(NC(=O)C(CCCN=C(N)N)NC(=O)OCc1ccccc1)C(=O)NC(CNC(=O)/C=C/c1ccccc1)C(C)C` (stereo not given) the growth was 98.3% (inactive). `CCCCn1cnc(-c2cc(-c3ccccc3)cc(C(F)(F)F)c2)n1` was tested, and the growth was 89.5% (inactive). In the case of `COc1cc(/C=C2\C(=O)Nc3ccc(N(C)C)cc32)cc(OC)c1OC`, the growth is reported as 19.1% (inactive). In the case of `N#CC1=C(N)Oc2nc[nH]c(=O)c2C1c1cccs1` (stereo not given), the growth is reported as 92% (inactive). With `COc1cc(-c2n/c(=C\c3c(O)[nH]c4cc(Cl)ccc34)cc3c2=Nc2ccccc2-3)cc(OC)c1OC` the growth was 36.8% (inactive). With `NNC(=O)Cc1ccccc1` the growth was 88.9% (inactive). For `COc1cc(NC(C)CCCN)c2ncccc2c1Oc1ccc(Cl)cc1` (stereo not given), the growth was 53.2% (inactive). With `Cc1nc2ccc(Nc3nc(N4CCOCC4)nc(N4CCN(C)CC4)n3)cc2n1Cc1ccccc1` the growth was 24.9% (inactive). With `c1ccc(C2=Nc3ccccc3SC2)cc1` the growth was 107% (inactive). In the case of `COc1cc(CN2CCO[C@H](COc3cccc(F)c3)C2)ccc1Cl`, the growth is reported as 50.8% (inactive). `COc1ccc(Nc2ncccc2C(=O)NCc2cn(Cc3cc(OC)cc(OC)c3)nn2)cc1` was tested, and the growth was 84.8% (inactive). For `CC(C)c1[nH]ncc1-c1nc2ccc3[nH]ncc3c2c2c1CCCC2`, the growth was 6.47% (active). For `Clc1cc(Br)ccc1-c1ccc(CNCC2CCNCC2)o1`, the growth was 17.2% (inactive). In the case of `Cn1nc(C(F)(F)F)cc1-c1c[nH]c(OCc2ccc(Cl)cc2)c(-c2ccc(Cl)c(C(F)(F)F)c2)c1=O`, the growth is reported as 27.5% (inactive). For `Cc1cc(C)c(C#N)c(SCC(=O)c2sc3c(C#N)c(C)cc(C)[n+]3c2[O-])n1`, the growth was 5.47% (active). With `NC(=O)c1noc(C(=O)c2ccccc2)c1N` the growth was 90.8% (inactive). In the case of `COc1ccc(C2CC(c3cccc(Nc4ccnc5cc(Cl)ccc45)c3)=NN2c2ccccc2)cc1` (stereo not given), the growth is reported as 29.7% (inactive). For `Cc1cc(C#Cc2ccccc2)ccc1-n1c(/C=C/c2ccc(F)cc2)nc2ccccc2c1=O`, the growth was 64.8% (inactive). With `Cn1nc(C(F)(F)F)cc1-c1cc(Cl)c(OCc2ccc(Cl)cc2)c(-c2ccc(Cl)c(C(F)(F)F)c2)c1O` the growth was 17.6% (inactive). `Cc1ccc(S(=O)(=O)NC(CCC(=O)Nc2ccc(Cl)cc2)C(=O)Nc2ccc(Cl)cc2)cc1` (stereo not given) was tested, and the growth was -18.2% (active). In the case of `COc1cccc2nc(Nc3cccc(NC(=O)c4cc(N5CCOCC5)cc(C(F)(F)F)c4)c3)ccc12`, the growth is reported as 74.4% (inactive). For `O=C(c1ccccc1)N(CCCCl)C(=O)N(CCCCl)C(=O)c1ccccc1`, the growth was 101% (inactive). `N#Cc1c(N)c(C(=O)c2ccc3c(c2)OCCO3)n2c1CCCC2` was tested, and the growth was -20% (active). In the case of `CCCCOc1ncnc2nc[nH]c12`, the growth is reported as 88.7% (inactive). With `CC(CN1CCN(CCOCCO)CC1)CN1c2ccccc2Sc2ccc(Cl)cc21` (stereo not given) the growth was -2.53% (active). `COc1ccc(/C(=C\c2cc(OC)c(OC)c(OC)c2)C(=O)N2CCN(c3ccccc3)CC2)cc1O` was tested, and the growth was 87.7% (inactive). With `O=c1[nH]c2cc(Cl)c(Cl)cc2o1` the growth was 126% (inactive). In the case of `O=C(NC1CC1)c1ccc(-c2nc3ccc4[nH]ncc4c3c3c2CCCC3)cc1`, the growth is reported as 32.2% (inactive). `OC(c1cc2c(Cl)cc(Cl)cc2c2cc(C(F)(F)F)ccc12)C1CCCCN1` (stereo not given) was tested, and the growth was -63.5% (active). For `Cc1cc(O)c(C2=NN(c3ccc(S(N)(=O)=O)cc3)C(c3ccc(Cl)cc3)C2)c(C)c1Cl` (stereo not given), the growth was -24.1% (active). With `CN(C)c1ccc(Nc2c3ccccc3nc3ccccc23)cc1` the growth was -8.36% (active). With `COc1cc(C2CC(c3cccc(Nc4ccnc5cc(Cl)ccc45)c3)=NN2c2ccccc2)cc(OC)c1OC` (stereo not given) the growth was 52.7% (inactive). In the case of `CNCc1cccc2c1OCCOCCOCCC(C)S(=O)(=O)c1ccc(cc1)-c1cnc(N)c(n1)C(=O)N2` (stereo not given), the growth is reported as -19.2% (active). `Oc1[nH]c2ccccc2c1/C=c1/ccc2c(c1)N=C(c1ccc(C(F)(F)F)cc1)N=2` was tested, and the growth was 12.1% (inactive).
